Experimental data as given in PubChem BioAssay AID2147 (National Center for Advancing Translational Sciences (NCATS), 2009).
In all, about 230,000 compounds went through this assay and about 3,600 (1.6%) were called active. A call without a number means that no potency is given here. Not shown: some 15% with an inconclusive outcome. Calls follow the shape of the dose curve; as a rule, active = well fitted inhibition curve with a large enough effect (not every such curve was filed as active); inconclusive = small, poorly fitted or top-dose-only effect, or another doubt; inactive = no such curve, though single readings can be large or run the other way. Only a selection was taken, and actives are over-represented in it overall.

Biological target: Lysine-specific demethylase 4E (Homo sapiens) (UniProt B2RXH2)
Test: qHTS Assay for Inhibitors of Human Jumonji Domain Containing 2E (JMJD2E)
Settings: JMJD2E catalytic domain, FDH-coupled NADH fluorescence (FDH is formaldehyde dehydrogenase); series mostly up to 57.1 µM
Excerpt: Assay Provider: Structural Genomics Consortium [SGC] Screening Center PI: Austin, C.P. Screening Center: NIH Chemical Genomics Center [NCGC] The fine interplay among methylation states of several lysine residues on the tails of histone proteins is a major determinant of the transcriptional state of the associated DNA coding regions and is commonly referred to as the histone code. Histone lysine demethylases catalyze the removal of methyl groups from methylated lysine sidechains on histones H3 and H4, thus antagonizing the reactions catalyzed by histone lysine methyltransferases. […] In search for novel inhibitors of JMJD2E demethylase, a member of the largest set of histone demethylases belonging to the Fe(II) and 2-oxoglutarate oxygenase (2OG) superfamily, we performed a quantitative high-throughput screen (Inglese 2006) by using an assay which utilizes a trimethylated peptide substrate corresponding to a fragment of histone H3 (sequence ARKme3STGGK) with detection of the formaldehyde co-product in real time by a formaldehyde dehydrogenase (FDH) coupled reaction. FDH catalyzes oxidation of formaldehyde to formic acid with the concomitant reduction of the non-fluorescent beta-nicotinamide adenine dinucleotide hydrate (NAD+) cofactor to the fluorescent NADH co-product. References: Inglese, J., Auld, D., Jadhav, A., Johnson, R., Simeonov, A., Yasgar, A., Zheng, W. and Austin, C. Proc Natl Acad Sci USA 2006, 103, 11473-11478. N. R. Rose, S. S. Ng, J. Mecinovic, B. M. Lienard, S. H. Bello, Z. Sun, M. A. McDonough, U. Oppermann and C. J. Schofield, J Med Chem, 2008, 51, 7053-7056. Sakurai, M., Rose, N., Schultz, L., Quinn, A., Jadhav, A., Ng, S., Oppermann, U., Schofield, C.J. and Simeonov, A. Mol BioSystems 2009, in press. S. Michael, D. Auld, C. Klumpp, A. Jadhav, W. Zheng, N. Thorne, C. Austin, J. Inglese and A. Simeonov, Assay Drug Dev Technol, 2008, 6, 637-657.
Reagents and Controls: Ferrous ammonium sulfate, (+)-sodium L-ascorbate, beta-nicotinamide adenine dinucleotide hydrate (NAD+), Tween-20, formaldehyde dehydrogenase from P. putida (FDH), and disodium 2-oxoglutarate were from Sigma (St. Louis, MO). Black solid-bottom 384-well or 1,536-well assay plates were from Greiner Bio-One (Monroe, NC). Enzyme was supplied by Prof. Udo Oppermann, SGC-Oxford. The catalytic domain of human JMJD2E (residues 1-337) was produced as an N-terminally His6-tagged protein in E. coli, and purified by Ni-affinity chromatography and size-exclusion chromatography, and stored in HEPES 50 mM/ NaCl 500 mM pH 7.5, as reported in Rose 2008. The trimethylated histone peptide substrate ARK(me3)STGGK was synthesized and HPLC-purified by the Tufts University Core Facility (Boston, MA). Substrate solution (Sakurai 2009) contained 50 uM ARK(me3)STGGK, 0.00025 U/uL FDH, 50 uM 2-oxoglutarate, 250 uM NAD+, 1 mM ascorbate, and 10 uM ferrous ammonium sulfate. Controls and plate map: Buffer (150 mM HEPES pH 7.5 containing 0.01% Tween-20) in columns 3 and 4 as negative control (no enzyme) and 100 nM JMJD2E final concentration in columns 1,2, and 5-48. Assay Steps: Enzyme and buffer solutions (3 uL) were dispensed into a 1,536-well Greiner black solid-bottom assay plate. The library compounds (23 nL) were transferred using a Kalypsys pintool equipped with 1,536-pin array. The plate was incubated at room temperature (15 min), and then a 1 uL aliquot of substrate solution was added to initiate the reaction. The plate was transferred to ViewLux imager where an initial reading using standard UV optics (Ex 340 nm, Em 450 nm) was obtained. The plate was then removed from the reader, incubated for 30 minutes at room temperature, and returned to the reader for a second fluorescence reading. A fully automated robotic screening system (Kalypsys Inc, San diego, CA) was used to perform the above steps as described previously (Michael 2008). […]
Also: nearly all actives have a fitted effect of over 50% in size.
Potency is read from the fitted curve at half-maximal effect.

Lysine-specific demethylase 4E (Homo sapiens), sequence (B2RXH2 1-337 limits assumed): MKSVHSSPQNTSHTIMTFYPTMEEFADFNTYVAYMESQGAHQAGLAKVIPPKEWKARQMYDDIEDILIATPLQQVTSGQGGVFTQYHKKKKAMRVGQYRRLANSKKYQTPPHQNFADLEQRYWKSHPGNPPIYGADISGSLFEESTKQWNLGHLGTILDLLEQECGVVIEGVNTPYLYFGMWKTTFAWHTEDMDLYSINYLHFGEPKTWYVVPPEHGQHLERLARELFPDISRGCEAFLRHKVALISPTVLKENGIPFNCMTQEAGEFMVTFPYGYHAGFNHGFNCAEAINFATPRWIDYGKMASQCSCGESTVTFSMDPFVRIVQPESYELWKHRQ

Compound | Potency
Oc1[nH]c2ccc(Br)cc2c1N=Nc1nn[nH]n1 | inactive
O=C(Cc1ccccc1)Nc1c(Cl)ccc2nsnc12 | inactive
COC(=O)c1c(C)oc(C)c1S(=O)(=O)NCc1ccc(Cl)cc1 | inactive
O=C(Nc1ccc2c(c1)OCCO2)c1cnccn1 | inactive
CCN(CC)CC1(O)CCN(C(=O)c2ccc(Cl)c(Cl)c2)CC1 | inactive
CC(C)(C)NC(=O)NCc1ccco1 | inactive
CCOC(=O)C1=C(c2ccccc2)NC(=S)NC1c1ccc(Cl)cc1 (stereo not drawn) | inactive
CCN(CC)c1ccc(/C=N/NC(=O)c2cnccn2)c(O)c1 | 10 µM (active)
COCCCNC(=S)N(Cc1ccccc1)Cc1ccc(F)cc1 | inactive
Oc1ccc(/C=N/NC2=NCCCCC2)c(O)c1 | 22.4 µM (active)
NCCCCCC(=O)N/N=C/c1ccc2nccnc2c1 | inactive
CCC(C)NC(=O)C1c2ccccc2Oc2ccccc21 (stereo not drawn) | inactive
C=CCc1ccc(OCC(O)CN2CCN(Cc3ccccc3)CC2)c(OC)c1 (stereo not drawn) | inactive
Oc1ccc(CNc2ccccc2O)cc1 | 15.8 µM (active)
CCOc1ccc(-c2nc(N)ncc2-c2ccccc2OC)c(O)c1 | inactive
O=C(Cn1nnc(N2CCCCC2)n1)c1ccc(Cl)c(Cl)c1 | inactive
CC(C)(C)c1cc(C(=O)N/N=C/c2ccc([N+](=O)[O-])s2)n[nH]1 | inactive
O=C(N/N=C/c1ccc(O)c(O)c1)C1c2ccccc2Oc2ccccc21 | 14.1 µM (active)
O=C(CCCCCNC(=O)c1ccccc1)N/N=C/c1ccccc1 | inactive
CC(C)(C)C(=O)Nc1c(Br)c(C2CC2)nn1-c1ccccc1 | inactive
CCc1ccc[n+](-c2nc([O-])sc2C=O)c1 | inactive
CC1=NCCN1S(=O)(=O)c1cccc([N+](=O)[O-])c1 | inactive
COc1ccc(C2CC(c3ccccc3)=NN2C(=O)CSc2nccc(=O)[nH]2)cc1 (stereo not drawn) | inactive

Compound | Potency
CCN(CC)CCN1C(=O)C(=O)/C(=C(/O)c2ccc(OC)c(OC)c2)C1c1ccccn1 (stereo not drawn) | 22.4 µM (active)
OCC1(Cc2ccccc2C(F)(F)F)CCN(Cc2ccncc2)CC1 | inactive
Oc1c(C=Nc2cccc3nsnc23)ccc2ccccc12 | inactive
COc1ccc(COCC(O)CN2CCC(C(N)=O)CC2)cc1 (stereo not drawn) | inactive
N#C/C(=C\c1ccc(O)c(O)c1)C(N)=O | 7.08 µM (active)
Cc1cc(=O)[nH]c(=S)[nH]1 | inactive
O=C(CSc1nc(O)c(Cc2ccccc2)c(=O)[nH]1)Nc1nc2c(s1)CCCC2 | inactive
CCOC(=O)c1c(CC(C)C)csc1/N=C/C1=C(O)CCCC1=O | inactive
O=C(CCCl)Nc1ccc(S(=O)(=O)NCc2ccco2)cc1 | inactive
Cc1c(CCOC(=O)c2cc([N+](=O)[O-])ccc2Cl)sc[n+]1CCCCS(=O)(=O)[O-] | inactive
CC#CC[N+](C)(C)CCCCCC | inactive
Cc1cc(=O)[nH]c(S)c1C#N | 28.2 µM (active)
COc1cccc(N2C(=O)CC(N3CCc4ccccc4C3)C2=O)c1 (stereo not drawn) | inactive
COc1ccc(-c2csc(Nc3ccc(O)cc3)n2)cc1 | inactive
Cc1c(CCO)sc[n+]1CC(=O)OC12CC3CC(CC(C3)C1)C2 | inactive
Cc1ccc(C(C[N+](=O)[O-])c2c(C)cc3ccccn23)cc1 (stereo not drawn) | 25.1 µM (active)
COc1cccc([C@@H]2Oc3ccc(Br)cc3C(=O)[C@H]2OC(=O)NCc2ccc3c(c2)OCO3)c1 | inactive
COCCNC(=O)/C(C#N)=C/c1cccc(OCc2ccccc2)c1 | inactive
Nc1cccc(S(=O)(=O)Nc2ccc(SC(F)F)cc2)c1 | inactive
COc1ccccc1NC(=S)N1CCN(C(c2ccccc2)c2ccccc2)CC1 | inactive
Cc1cccc(-[n+]2c(-c3cccc(Br)c3)[nH]c3nc4ccccc4nc32)c1 | 25.1 µM (active)
CC(C)(C)C(=O)/C(C#N)=C/c1ccc(O)cc1 | inactive
O=C(NC(=S)Nc1ccc(S(=O)(=O)N2CCOCC2)cc1)c1ccccc1[N+](=O)[O-] | inactive

Compound | Potency
COc1ccc2c(c1)O[C@@H](c1ccc3c(c1)OCO3)[C@H](OC(=O)NCCc1ccc(OC)c(OC)c1)C2=O | inactive
CCc1cccc2c(=O)c(C(=O)NCCCOC)c[nH]c12 | inactive
Cc1ccc(SCc2c(C(=O)N/N=C/C3CC=CCC3)nnn2-c2nonc2N)cc1 (stereo not drawn) | inactive
CCCCCCCCCCCCC(NC(C)=O)(C(=O)OCC)C(=O)OCC | inactive
O=C(NC1CC1)C1=C[C@H](c2c[nH]c3ccccc23)C[C@H](OCc2ccc(CO)cc2)O1 | inactive
COc1ccc(OCc2n[nH]c(=S)n2N)cc1 | 15.8 µM (active)
O=C(CSc1nc2ccccc2o1)N/N=C/c1ccccc1C(=O)O | inactive
O=C(COc1ccc([N+](=O)[O-])cc1Cl)Nn1cnnc1 | inactive
COc1ccc(N(C(=O)c2cccnc2)S(=O)(=O)c2ccc3c(c2)n(C)c(=O)n3C)cc1 | inactive
O=C(Nc1ccc(N2CCN(C(=O)c3ccccc3)CC2)c(Cl)c1)c1ncn[nH]1 | inactive
Cc1ccc(/C=N/NC(=O)C2=NNC(c3ccccc3)(c3ccccc3)C2)c(O)c1 | 10 µM (active)
Oc1ccc(-c2nnc(Nc3ccccc3)c3ccccc23)cc1 | inactive
CN(C)C(=S)Nc1ccc(Br)cc1Cl | inactive
CCn1c2ccccc2c2cc(NC(=O)Nc3ccc([N+](=O)[O-])cc3C)ccc21 | inactive
O=C1C(c2ccccn2)=[N+]([O-])c2ccccc21 | 12.6 µM (active)
CSc1ccccc1NC(=O)CN(C)CC(=O)Nc1cccc(Br)c1 | inactive
NC(=O)C1=C[C@H](c2csc3ccccc23)C[C@H](OCc2ccc(CO)cc2)O1 | inactive
CCN1/C(=C\c2ccc3ccccc3[n+]2CC)Sc2cc(C)ccc21 | 1.41 µM (active)
CSc1nnnn1-c1c(C)cc(C)cc1C | inactive
Cc1csc(NC(=O)NC2(C(F)(F)F)Oc3ccccc3O2)n1 | inactive
COc1ccc(/C=C/C(=O)Nc2ccc(C)cc2)cc1S(=O)(=O)N1CCOCC1 | inactive
CC(=O)c1c(C)[nH]c(=S)c(C#N)c1-c1ccc(F)cc1 | inactive
